Molecules are shown by their SMILES.

The test can be described thus: COS7 lysate on small-molecule microarray, probe aHis, 635 nm (AID 1123).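 Further: z-score combines 667nm fluorescence intensity with signal-to-noise per printed compound spot.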 The following applies: COS7 cell lysate, fluorescence, higher = more signal.
`CCOC(=O)[C@H](Cc1ccccc1)NC(=O)CCC1CC(OC(=O)NCCc2ccc(F)cc2)CC2(CCCC(COC(=O)NCCOc3ccccc3)O2)O1` (stereo not given in full) had a composite z-score of 0.585.

On to `Cc1ccc(S(=O)(=O)N[C@@H]2COC(=O)CC=C[C@@H](C)[C@H](NS(=O)(=O)c3ccc(C)cc3)COC(=O)[C@H](C)NC(=O)CC=C[C@H]2C)cc1`, for which the composite z-score was -1.18.

In the case of `CCOC(=O)CCN1C(=O)[C@H]2[C@H]3[C@H](O)[C@H](O)CC(=NOCC(C)C)[C@@H]3CC[C@H]2C1=O`, the composite z-score is -0.934.

The compound `CC(=O)OC[C@H]1O[C@H](CCON=C(C)CCN2CCCc3nc(C)c(C)cc32)C=C[C@@H]1OC(C)=O` returned a composite z-score of 0.214.

Take `Cc1cc2c(nc1C)CCCCN2CC(O)CN1CCCc2nc(-c3ccc(Br)cc3)ccc21` (stereo not given): the composite z-score worked out at 0.417.

`CC(C)(C)N1C(=O)[C@H]2[C@@H]3C(=CC[C@H]2C1=O)C(=O)[C@H]1O[C@H]1[C@H]3O` registered a composite z-score of -0.511.

Compound `CC(CCN1CCCc2nc(C)c(C)cc21)=NOC[C@@H](C)[C@H](OCc1ccccc1)C(C)C` gave a composite z-score of 0.816.

`CON=C(C)CCC(=O)OC[C@H]1O[C@H](C#Cc2ccccc2)C=C[C@@H]1Oc1ccc(C)cc1` displayed a composite z-score of 0.661.

The compound `C[C@@H]1CC[C@@H](C(=O)O)N[C@H]1c1cccc(N2CCOCC2)c1` returned a composite z-score of 0.531.

`O=C1C2=CC[C@H]3C(=O)N(C4CCCCC4)C(=O)[C@H]3[C@H]2[C@H](O)[C@@H]2O[C@H]12` had a composite z-score of -0.888.

In the case of `CCOC(=O)[C@H](Cc1ccccc1)NC(=O)CCC1CC(OC(=O)NCCc2ccc(F)cc2)CC2(CCCC(COC(=O)NCc3cccc(C(F)(F)F)c3)O2)O1` (stereo not given in full), the composite z-score is 2.08.

`O=C1[C@H]2[C@H]3[C@H](O)[C@H](O)CC(=NO[C@@H]4O[C@H](CO)[C@@H](O)[C@H](O)[C@H]4O)[C@H]3CC[C@H]2C(=O)N1C[C@@H]1CCCO1` had a composite z-score of -0.686.

On to `CC(CCC(=O)OC[C@H]1O[C@H](C#Cc2ccccc2)C=C[C@@H]1Oc1ccc(C)cc1)=NOC[C@@H](C)[C@H](OCc1ccccc1)C(C)C`, for which the composite z-score turned out to be 1.47.

`C[C@@H]1CC[C@H]2C(=O)OC(Cc3ccccc3)CN2[C@H]1c1ccc(Br)cc1` (stereo not given in full) showed a composite z-score of 0.712.

As to `COC(=O)CC=C[C@@H](C)[C@@H](C=NOC[C@@H](O)COCc1ccco1)OC`, the composite z-score is -0.452.

As for `CCc1cc2c(nc1CC)CCN(CCC(C)=NOC[C@@H](C)[C@H](OCc1ccccc1)C(C)C)C2`, the composite z-score is -0.171.

In the case of `O=C1C2=CC[C@H]3C(=O)N(C[C@@H]4CCCO4)C(=O)[C@H]3[C@H]2[C@H](O)[C@@H]2O[C@H]12`, the composite z-score was -0.534.

In the case of `CCOC(=O)CCN1C(=O)[C@H]2[C@H]3[C@H](O)[C@H](O)CC(=NNC(=O)OCC)[C@H]3CC[C@H]2C1=O`, the composite z-score was 0.294.

On to `COc1ccc2c(c1)O[C@@H](c1cccc(C(F)(F)F)c1)[C@H](O)C2=O`, for which the composite z-score is -0.0749.

As for `COC(=O)CC=C[C@@H](C)[C@@H](C=NOC(C)CN1CCCCc2nc(C)c(C)cc21)NS(=O)(=O)c1ccc(C)cc1` (stereo not given in full), the composite z-score was -0.065.

Turning to `CCOC(=O)[C@H](Cc1ccccc1)NC(=O)CCC1CC(OC(=O)NCc2cccc3ccccc23)CC2(CCCC(COC(=O)NCCc3ccccc3OC)O2)O1` (stereo not given in full), the composite z-score came out at 0.474.

`O=C1C=C[C@@H](O)[C@@H]2[C@@H]3C(=O)N(c4cccc(Oc5ccccc5)c4)C(=O)[C@@H]3CC[C@@H]12` gave a composite z-score of -0.55.

`O=C1C=C[C@@H](O)[C@@H]2[C@@H]3C(=O)N(Cc4ccccc4)C(=O)[C@@H]3CC[C@@H]12` gave a composite z-score of 0.556.

As to `COC(=O)[C@H](C)NC(=O)CCC1CC(OC(=O)NCc2ccc3c(c2)OCO3)CC2(CCCC(COC(=O)NCc3ccccc3)O2)O1` (stereo not given in full), the composite z-score worked out at 0.849.

`COc1ccc(COC(=O)NN=C2C[C@@H](O)[C@@H](O)[C@@H]3[C@@H]4C(=O)N(C(C)(C)C)C(=O)[C@@H]4CC[C@@H]23)cc1` yielded a composite z-score of 0.685.

These data come from PubChem BioAssay.
